Experimental data from PubChem BioAssay (NCI).
This is part of a sample that, as a whole, favours compounds with a hit. Of some 83,000 tested, about 20% had one in any assay.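 Compound tested at a single concentration for 48 hours in 96-well plates; a percent growth value below 10 was scored as active.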 Values without a mark were called inactive. Calls of active or inactive are those of the source.

Assays:
Assay in all cases: NCI-60 one-dose screen, 48 h (100 = growth as untreated, 0 = no growth, -100 = all killed)
Conditions in all cases: 10 µM unless noted
T-47D breast = test system: T-47D breast
MCF7 breast = test system: MCF7 breast
HCT-116 colon = test system: HCT-116 colon
HCC-2998 colon = test system: HCC-2998 colon
KM12 colon = test system: KM12 colon
MDA-MB-435 melanoma = test system: MDA-MB-435 melanoma
SW-620 colon = test system: SW-620 colon
BT-549 breast = test system: BT-549 breast

SMILES | growth (T-47D breast) | growth (MCF7 breast) | growth (HCT-116 colon) | growth (HCC-2998 colon) | growth (KM12 colon) | growth (MDA-MB-435 melanoma) | growth (SW-620 colon) | growth (BT-549 breast)
CCN(CC)c1ccc2nc3ccc(N=Nc4ccc(O)cc4)cc3[n+](-c3ccccc3)c2c1 | 32.7% | -13.8% (active) | 8.46% (active) | 62.8% | 34.8% |  |  | 
C=C[C@]1(C)C=C2C(=O)[C@@]3(O)OC[C@@]4(CCCC(C)(C)C43O)C2(O)C(O)C1 (some centres undefined) | 20.9% | 21% | -79.6% (active) |  | 89.4% | 60.2% | -57.7% (active) | 
C/C=C(/C)C(=O)OC1C=C(CO)C(=O)C(OC(=O)/C(C)=C\C)C1C(C)C (centres undefined) |  | -16.6% (active) | -76.1% (active) | -85.9% (active) | -41.3% (active) | -78.7% (active) | -59% (active) | -32.7% (active)
O=C(Nc1ccc(-n2cc(-c3ccncc3)c(-c3ccc(Cl)c(O)c3)n2)cc1)c1ccc(Cl)c(C(F)(F)F)c1 | 47.2% | 6.22% (active) |  | 5.55% (active) | 3.31% (active) | 3.99% (active) | -79.4% (active) | 
O=C(Nc1ccc(-n2cc(-c3ccncc3)c(-c3ccc(Cl)c(O)c3)n2)cc1)c1cc(Cl)cc(Cl)c1 | 79.1% | 51.6% | 16.1% | 33% | 19.3% |  | 0.0883% (active) | 
COC(=O)Nc1nc2ccc(C(=O)c3ccccc3N(C)C3COC3)cc2[nH]1 |  | 19% | 30.4% | 67.2% | 17% | -42.1% (active) | 14.9% | 60.4%
Cc1ncc(C(=O)Nc2ccc(CN3CCN(C)CC3)c(C(F)(F)F)c2)cc1C#Cc1c(N)ncc2ccccc12 |  | -71.7% (active) | -88.2% (active) | -89.6% (active) | -68.1% (active) | -92.3% (active) | -60.6% (active) | -96.4% (active)
COC(=O)/C=C/c1cc(O)c2oc(-c3ccc(O)c(O)c3)c(C(=O)OC)c2c1 |  | 9.36% (active) | 24.5% | 47.2% | 13.8% | -37.1% (active) | 14.8% | 46.6%
CCC(C)C1NC(=O)C(CCCCN)NC(=O)C(CCCCN)NC(=O)C(CC(C)C)NC(=O)C(CCCCN)NC(=O)C(C(C)CC)NC(=O)C(C(C)C)NC(=O)C(C(C)CC)NC(=O)C(CCCCN)NC(=O)C(CCCCN)NC(=O)C(C)NC(=O)C(CCCCN)NC(=O)C(CC(C)C)NC1=O (centres undefined) |  | 22.5% | 10.7% | 23.2% | 6.18% (active) | 26.5% | 39.1% | 35.5%
COC(=O)c1ccc2[nH]c(O)c(C(=Nc3ccc(N(C)C(=O)CN4CCN(C)CC4)cc3)c3ccc4c(c3)OCO4)c2c1 |  | 11.1% | 0.577% (active) | 16% | 4.89% (active) | 21.2% | 0.696% (active) | 3.64% (active)
CC(C)OC(=O)c1ccc2n1CCCc1cnc(Nc3ccccc3)nc1-2 |  | 65.4% | 73.2% | 104% | 52.8% | 42.7% | 91% | 86.4%
Brc1ccc(-c2nc3ccccc3s2)cc1 |  | 58.7% | 89.4% | 110% | 97.3% | 105% | 94.5% | 101%
c1ccc(Nc2ncc3c(n2)-c2cccn2CC3)cc1 |  | 13.4% | 92% | 47.5% | 27.9% | 105% | 102% | 102%
COC(=O)c1ccc2[nH]c(O)c(C(=Nc3ccc(N(C)C(=O)CN4CCN(C)CC4)cc3)c3ccc(C)cc3)c2c1 |  | -67.8% (active) | -66.1% (active) | 9.34% (active) | -17.3% (active) | 10.3% | -26.5% (active) | -39.5% (active)
Cc1ccc(C(C)C)c(OCc2ccc(C(=O)N/N=C/c3cccc(O)c3O)cc2)c1 |  | 15.1% | 20.4% | 45.7% | 36.1% | 55.9% | 47.8% | 36.2%
C/C(=N\Nc1cccc(Cl)n1)c1ccccn1 |  | 10.1% | 10% | 32.6% | 25.8% | 31.3% | 32.5% | 22.9%
O=C1C(=O)c2ccccc2C(O)=C1CCCc1ccc(Oc2ccccc2)cc1 |  | 83.3% | 22.1% | 103% | 67.3% | 45.4% | 39.9% | 60.9%
CC(C)OC(=O)[C@H](C)N[P@@](=O)(OC[C@@]1(C)O[C@@H](n2cc(F)c(N)nc2=O)C[C@@H]1O[P@](=O)(N[C@@H](C)C(=O)OC(C)C)Oc1ccccc1)Oc1ccccc1 |  | 50.3% | 88.2% | 46.7% | 76% | 86.6% | 61.1% | 75.9%
COc1cc2c(c(OC)c1OC)C(=O)CC(c1cccc(C(=O)Nc3cccc(Br)c3)c1)O2 (centres undefined) |  | 68.3% | 58.1% | 112% | 71.2% | 69.3% | 95.4% | 63%
CCN(CC)CCCNc1c2ccc(Cl)cc2nc2ccc(OC)cc12 |  | -16.4% (active) | -4.77% (active) | -68.1% (active) | 0.483% (active) | -90.5% (active) | 3.44% (active) | -20.4% (active)
Cc1nc2c(nnn2-c2ccccc2)c2nc(-c3ccccc3)oc(=O)c12 |  | 92.3% | 101% | 116% | 118% | 111% | 109% | 105%
CC1(C)Oc2cc3oc(=O)ccc3cc2C[C@@H]1OCCOS(=O)(=O)c1ccc(C#N)cc1 |  | 82.3% | 110% | 103% | 103% | 94.9% | 89.3% | 90.3%
CN1CCN(Cc2ccc(NC(=O)c3cncc(C#Cc4c(N)ncc5ccc(F)cc45)c3)cc2C(F)(F)F)CC1 |  | 6.26% (active) | 4.69% (active) | 42.2% | -24.9% (active) | -80.1% (active) | -43.2% (active) | 36.7%
Cc1ccc(C(=O)Nc2ccc(CN3CCN(C)CC3)c(C(F)(F)F)c2)cc1C#Cc1cnc(N)c2ccc(C#N)cc12 |  | 74.2% | 13.9% | 93% | 18.4% | 10.8% | 46.2% | 53.1%

SMILES | growth (T-47D breast) | growth (MCF7 breast) | growth (HCT-116 colon) | growth (HCC-2998 colon) | growth (KM12 colon) | growth (MDA-MB-435 melanoma) | growth (SW-620 colon) | growth (BT-549 breast)
O=C1/C(=N\c2cc(=O)[nH]n2S(=O)(=O)c2ccccc2)Nc2ccccc21 |  | 96.5% | 99.3% | 104% | 99.4% | 108% | 99.3% | 106%
COC(=O)c1ccc2[nH]c(O)c(C(=Nc3ccc(N(C)C(=O)CN4CCN(C)CC4)cc3)c3ccc(OC)cc3)c2c1 |  | 23.9% | 3.03% (active) | 30.8% | 13.1% | 29.6% | 4.33% (active) | 22.5%
C=C(C)[C@@H]1CC[C@]2(COC(=O)c3ccccc3C(=O)O)CC[C@]3(C)[C@H](CC[C@@H]4[C@@]5(C)CCCNC(C)(C)[C@@H]5CC[C@]43C)[C@@H]12 |  | 26.3% | 32.2% | 72.1% | 51.9% | 60.9% | 70.5% | 72.6%
COc1ccc2cnc(N)c(C#Cc3cc(C(=O)Nc4ccc(CN5CCN(C)CC5)c(C(F)(F)F)c4)cnc3C)c2c1 |  | 39% | 20.5% | 86.1% | 11% | 26.2% | 13.8% | 54.7%
O=C(NCCCl)Nc1nccnc1OCc1ccc(F)cc1 |  | 85.1% | 104% | 113% | 107% | 107% | 103% | 88.8%
Clc1ccc(N/N=C(\c2ccccc2)c2ccccn2)nc1 |  | 3.62% (active) | 2.71% (active) | 35.9% | 21.7% | 26.6% | 27.2% | 16.7%
c1ccc(C(=NNc2nc3ccccc3o2)c2ccccn2)nc1 |  | 6.93% (active) | 4.99% (active) | 44.3% | 24.6% | 25.2% | 29.7% | 18.7%
O=C1c2ccccc2CCc2ccccc21 |  | 94.9% | 98.2% | 97.5% | 102% | 100% | 99.3% | 99%
Cc1ccc(C(=O)Nc2ccc(CN3CCN(C)CC3)c(C(F)(F)F)c2)cc1C#Cc1cnc(N)c2ccc(F)cc12 |  | -79.7% (active) | -96.5% (active) | -78.5% (active) | -76.9% (active) | -93.2% (active) | -83.6% (active) | -95.9% (active)
C/C=C(/C)C(=O)OC1C=C(CO)C(=O)C(OC(=O)C2(C)OC2C)C1C(C)C (centres undefined) |  | 8.26% (active) | -58.9% (active) | -87.6% (active) | -56.3% (active) | -31.8% (active) | -26.8% (active) | -7.25% (active)
COc1ccc2c(N)ncc(C#Cc3cc(C(=O)Nc4ccc(CN5CCN(C)CC5)c(C(F)(F)F)c4)cnc3C)c2c1 |  | -49.2% (active) | -75.8% (active) | 19.3% | -49.1% (active) | -56.7% (active) | -57.7% (active) | 46%
COC(=O)c1ccc2[nH]c(O)c(C(=Nc3ccc(N(C)C(=O)CN4CCN(C)CC4)cc3)c3ccc(CCO)cc3)c2c1 |  | 26.3% | 9.37% (active) | 53.2% | 18.5% | 60.8% | 27.9% | 20.6%
Cc1ccc(S(=O)(=O)Nc2cccc(Cn3c(=O)[nH]c4ccc(Oc5ncccn5)cc4c3=O)c2)cc1 |  | 32.5% | 59% | 81.3% | 39.6% | -10.1% (active) | 64.8% | 65.2%
Cc1ccc(S(=O)(=O)NC(CCC(=O)Nc2ccccc2)C(=O)Nc2ccccc2)cc1 (centres undefined) |  | -8.66% (active) | -49.5% (active) | 0.86% (active) | 0.4% (active) | -1.32% (active) | 11.1% | -14.9% (active)
COC(=O)c1ccc2[nH]c(O)c(C(=Nc3ccc(N(C)C(=O)CN4CCN(C)CC4)cc3)c3ccc(N)cc3)c2c1 |  | 40.7% | 41.4% | 108% | 18.4% | 90.6% | 70.3% | 81.5%
O=C(Nc1cccc(Cn2c(=O)[nH]c3ccc(Oc4ncccn4)cc3c2=O)c1)c1cc(Cl)cc(Cl)c1 |  | 64% | 59.9% | 85.6% | 40.6% | 67.3% | 89.5% | -3.71% (active)
C/C(CCC(=O)O)=N/Nc1ccc([N+](=O)[O-])cc1 |  | 65.2% | 56.8% | 59.9% | 27.1% | 38.6% | 72.6% | 89.1%
Cc1ncc(C(=O)Nc2ccc(CN3CCN(C)CC3)c(C(F)(F)F)c2)cc1C#Cc1c(N)ncc2ccc(F)cc12 |  | -72.6% (active) | -72% (active) | 39.1% | -80.7% (active) | -66.5% (active) | -72.1% (active) | 23.6%
Cc1ccc(S(=O)(=O)N/N=C2\CC3CCC2C3)cc1 (centres undefined) |  | 97% | 103% | 120% | 105% | 103% | 106% | 107%
CC(=O)OC1/C=C\CC/C=C\C1 (centres undefined) |  | 106% | 107% | 129% | 103% | 103% | 101% | 110%
C#CCCCCCCC[C@@H]1OC(=O)[C@H]([C@@H](C)CC)NC(=O)[C@@H]([C@@H](C)CC)NC(=O)CC(=O)[C@@H]1C |  | 99% | 94.8% | 109% | 105% | 107% | 101% | 104%
CCOC(=O)c1c2c(cn1Cc1ccccc1)-c1oncc1CC2 |  | 98.8% | 90.5% | 111% | 104% | 111% | 103% | 94.5%
COC(c1ccccc1)C(Br)C(=O)c1ccccc1 (centres undefined) |  | 98.5% | 87.7% |  | 114% | 96.3% | 125% | 92.4%
CCc1ccc(C(=Nc2ccc(N(C)C(=O)CN3CCN(C)CC3)cc2)c2c(O)[nH]c3ccc(C(=O)OC)cc23)cc1 |  | -68.4% (active) |  | -92% (active) | -60.8% (active) | -20.5% (active) | -67.3% (active) | -87.9% (active)
